Usually inhibition stands for the drop in the measured response relative to a control, in per cent.

The target in one test is Fibroblast growth factor receptor 2 (Homo sapiens) (UniProt P21802). Particulars: at 1 µM.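 Note: reported figure is a mean percent inhibition of FGFR2.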
Sequence of Fibroblast growth factor receptor 2 (Homo sapiens) (P21802 22-821 limits assumed): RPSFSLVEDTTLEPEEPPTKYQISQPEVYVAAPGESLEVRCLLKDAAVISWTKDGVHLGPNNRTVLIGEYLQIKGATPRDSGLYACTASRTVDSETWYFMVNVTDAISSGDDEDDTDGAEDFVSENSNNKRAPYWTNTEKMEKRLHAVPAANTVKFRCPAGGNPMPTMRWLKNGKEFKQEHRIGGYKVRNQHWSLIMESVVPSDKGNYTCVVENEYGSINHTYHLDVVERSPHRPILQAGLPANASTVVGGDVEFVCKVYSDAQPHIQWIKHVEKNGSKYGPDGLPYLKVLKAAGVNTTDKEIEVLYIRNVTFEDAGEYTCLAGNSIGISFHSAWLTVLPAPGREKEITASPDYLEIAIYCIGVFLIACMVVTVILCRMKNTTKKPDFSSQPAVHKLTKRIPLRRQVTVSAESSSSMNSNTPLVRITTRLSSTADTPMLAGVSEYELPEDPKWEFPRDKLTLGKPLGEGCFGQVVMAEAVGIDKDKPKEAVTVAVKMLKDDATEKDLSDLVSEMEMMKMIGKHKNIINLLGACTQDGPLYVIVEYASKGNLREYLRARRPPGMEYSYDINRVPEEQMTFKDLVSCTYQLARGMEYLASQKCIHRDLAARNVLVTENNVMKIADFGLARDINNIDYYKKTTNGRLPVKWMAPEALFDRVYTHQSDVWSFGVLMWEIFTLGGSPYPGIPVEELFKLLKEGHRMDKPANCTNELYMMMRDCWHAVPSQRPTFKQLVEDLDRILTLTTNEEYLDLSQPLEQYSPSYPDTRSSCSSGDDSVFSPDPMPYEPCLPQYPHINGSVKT
With `O=C(O[C@H]1CN[C@H](C#Cc2cc3ncnc(Nc4ccc(Cc5ccccc5)cc4)c3s2)C1)N1CCOCC1`, the inhibition was 1.51%.

Regarding `CCn1c(-c2nonc2N)nc2ccccc21`, the inhibition was 4.22%.

On to `COc1ccc2[nH]c3c4[nH]c5ccc(OC)cc5c4c4c(c3c2c1)C(=O)NC4=O`, for which the inhibition was 16.4%.

With `CCn1cc(-c2ccnc3[nH]ccc23)c(-c2cccc(NC(=O)Nc3ccc(OCc4ccccc4)cc3)c2)n1`, the inhibition came to 0.34%.

As for `Fc1ccc(-c2nn3ncccc3c2-c2ccnc(Nc3ccc4c(c3)OCCO4)n2)cc1`, the inhibition came out at 23.5%.

Consider `CCN1CCC(CC(=O)Nc2n[nH]c3nnc(-c4cccc(F)c4F)cc23)CC1`, for which the inhibition was 3.38%.

Consider `CC(C)COC(=O)c1ccc2c(c1)/C(=C/Nc1ccc(S(N)(=O)=O)cc1)C(=O)N2`, for which the inhibition came to 17.3%.

For `COC(=O)Nc1nc2ccc(S(=O)(=O)c3ccc(NC(=O)Nc4cc(C(F)(F)F)ccc4F)cc3)cc2[nH]1`, the inhibition worked out at 7.81%.

Turning to `CCOc1ccc2c(-c3ccnc(Nc4cccc(C(F)(F)F)c4)n3)cnn2n1`, the inhibition amounted to 7.12%.

For `COc1cccc(-n2ncc3c(N/N=C/c4ccc(F)cc4)ncnc32)c1`, the inhibition was 8.02%.

In the case of `COc1cc(Nc2nccc(Nc3ccc4c(C)n[nH]c4c3)n2)cc(OC)c1OC`, the inhibition was 39.8%.

In the case of `CC1=C(C(=O)Nc2cc(Cl)c3[nH]ncc3c2)C(c2ccc(C(F)(F)F)cc2)CC(=O)N1` (configuration not stated), the inhibition amounted to 3.56%.

Turning to `CCn1c(-c2nonc2N)nc2c(C#CC(C)(C)O)ncc(OC3CCNCC3)c21`, the inhibition came out at 11.4%.

With `CNC(=O)c1cccc(C#Cc2cncnc2Nc2ccc(OCc3cccc(F)c3)c(Cl)c2)c1`, the inhibition was 8.07%.

Regarding `COc1ccc(-c2cc3c(N)ncnc3o2)cc1`, the inhibition is -4.78%.

`COc1cc(/C=N/Nc2ncnc3[nH]ncc23)ccc1O`: the inhibition amounted to 16.9%.

With `COc1cc2ncn(-c3cc(OCc4ccccc4C(F)(F)F)c(C(=O)N(C)C)s3)c2cc1OC`, the inhibition came out at 20.8%.

On to `NS(=O)(=O)c1ccc(Nc2ncc(-c3ccccc3)o2)cc1`, for which the inhibition came out at 16.1%.

For a further test, the target named is Fibroblast growth factor receptor 3 (Homo sapiens) (UniProt P22607). As to conditions: at 0.1 µM.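 Note: each value is a mean percent inhibition of FGFR3.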
Sequence of Fibroblast growth factor receptor 3 (Homo sapiens) (P22607 23-806 limits assumed): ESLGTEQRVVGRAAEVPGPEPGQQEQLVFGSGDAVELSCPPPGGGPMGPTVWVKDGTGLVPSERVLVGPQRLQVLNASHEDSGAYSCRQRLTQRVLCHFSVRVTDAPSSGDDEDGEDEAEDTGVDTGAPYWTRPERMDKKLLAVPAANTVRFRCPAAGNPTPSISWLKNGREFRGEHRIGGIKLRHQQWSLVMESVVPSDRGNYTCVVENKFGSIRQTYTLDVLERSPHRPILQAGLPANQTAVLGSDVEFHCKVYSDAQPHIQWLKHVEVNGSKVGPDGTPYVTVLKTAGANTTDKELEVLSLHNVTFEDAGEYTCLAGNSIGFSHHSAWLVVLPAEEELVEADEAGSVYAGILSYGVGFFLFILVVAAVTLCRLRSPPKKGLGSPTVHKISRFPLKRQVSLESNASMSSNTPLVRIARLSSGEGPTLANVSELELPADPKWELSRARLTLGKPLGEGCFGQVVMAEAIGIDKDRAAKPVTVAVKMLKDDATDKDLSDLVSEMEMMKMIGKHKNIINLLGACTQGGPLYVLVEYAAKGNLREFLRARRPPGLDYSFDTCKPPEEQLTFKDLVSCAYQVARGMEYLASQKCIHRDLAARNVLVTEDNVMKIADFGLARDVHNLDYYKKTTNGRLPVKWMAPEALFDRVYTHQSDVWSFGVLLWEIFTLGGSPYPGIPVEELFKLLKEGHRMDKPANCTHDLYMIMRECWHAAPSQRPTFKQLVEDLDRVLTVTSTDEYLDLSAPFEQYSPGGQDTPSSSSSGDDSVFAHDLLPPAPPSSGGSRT
Turning to `CCCN(CCS(C)(=O)=O)Cc1ccc(-c2ccc3ncnc(Nc4ccc(OCc5cccc(F)c5)c(Cl)c4)c3c2)o1`, the inhibition was determined as 3.56%.

Turning to `Cc1ccc2c(-c3ccnc(Nc4ccccc4)n3)c(-c3ccc(F)cc3)nn2n1`, the inhibition stood at 6.27%.

Turning to `Fc1ccc(-c2cc(-c3c[nH]nc3-c3ccccn3)ccn2)cc1`, the inhibition was 4.33%.

For `FC(F)(F)c1cccc(-c2nn3ncccc3c2-c2ccnc(Nc3ccc4c(c3)OCCO4)n2)c1`, the inhibition turned out to be 4.74%.

Turning to `N#Cc1c(NC(=O)CN2CCOCC2)sc2c1CCCC2`, the inhibition is 3.63%.

Turning to `c1ccc(COc2ccc(Nc3ncnc4ccc(-c5ccco5)cc34)cc2)cc1`, the inhibition was 2.01%.

In the case of `Fc1ccc(-c2nn3ccccc3c2-c2ccncc2)cc1`, the inhibition came out at 5.68%.

As to `Cc1cccc(Nc2ncc(-c3ccccc3)o2)c1`, the inhibition was found to be 6.68%.

As for `COc1cc2c(cc1Nc1nc(Nc3ccsc3C(N)=O)c3cc[nH]c3n1)N(C(=O)CN(C)C)CCC2(C)C`, the inhibition stood at 9.36%.

On to `c1cc(-c2cnn3nc(N4CCOCC4)ccc23)nc(NC2CC2)n1`, for which the inhibition came to 6.59%.

`CC(=O)NCc1cccc(C#Cc2cncnc2Nc2ccc(OCc3cccc(F)c3)c(Cl)c2)c1`: the inhibition amounted to 0.88%.

Consider `CC(=O)Nc1cccc(C#Cc2cncnc2Nc2ccc(OCc3cccc(F)c3)c(Cl)c2)c1`, for which the inhibition worked out at 4.66%.

Take `Nc1nc(-c2cccc(Cl)c2)c(-c2ccc3ncccc3n2)s1`: the inhibition turned out to be 4.38%.

For `COc1ccc(-c2oc3ncnc(N)c3c2-c2ccc(NC(=O)Nc3cc(C(F)(F)F)ccc3F)cc2)cc1`, the inhibition was 10%.

`CC(C)(CO)CNC(=O)c1ccc2c(c1)/C(=N/Nc1ccc(S(N)(=O)=O)cc1)C(=O)N2`: the inhibition is 4.13%.

As for `CCNC(=O)O[C@H]1CN[C@H](C#Cc2cc3ncnc(Nc4ccc(OCc5cccc(F)c5)c(Cl)c4)c3s2)C1`, the inhibition stood at 4.87%.

In the case of `O=C(O[C@H]1CN[C@H](C#Cc2cc3ncnc(Nc4ccc(Cc5ccccc5)cc4)c3s2)C1)N1CCOCC1`, the inhibition worked out at 1.73%.

On to `CCn1c(-c2nonc2N)nc2ccccc21`, for which the inhibition worked out at 2.45%.

For `COc1ccc2[nH]c3c4[nH]c5ccc(OC)cc5c4c4c(c3c2c1)C(=O)NC4=O`, the inhibition came to 7.7%.

As to `CCn1cc(-c2ccnc3[nH]ccc23)c(-c2cccc(NC(=O)Nc3ccc(OCc4ccccc4)cc3)c2)n1`, the inhibition is -0.88%.

Take `Fc1ccc(-c2nn3ncccc3c2-c2ccnc(Nc3ccc4c(c3)OCCO4)n2)cc1`: the inhibition came out at 4.66%.

Regarding `CCN1CCC(CC(=O)Nc2n[nH]c3nnc(-c4cccc(F)c4F)cc23)CC1`, the inhibition is -1.19%.

As to `CC(C)COC(=O)c1ccc2c(c1)/C(=C/Nc1ccc(S(N)(=O)=O)cc1)C(=O)N2`, the inhibition came to 0.1%.

As for `COC(=O)Nc1nc2ccc(S(=O)(=O)c3ccc(NC(=O)Nc4cc(C(F)(F)F)ccc4F)cc3)cc2[nH]1`, the inhibition stood at 4.85%.

Source of the values: ChEMBL document CHEMBL1961873, “Compounds: GSK PKIS; Assays: Nanosyn kinase panel” (2012).
